# High-throughput results as filed in PubChem BioAssay.
# In the library only some 0.94% were active in any assay of this set; here they are far more common.
# Mtb hypoxia rep – inhibitors of hypoxia-regulated fluorescent reporter in Mycobacterium tuberculosis. AID 1159583. fluorescence inhibition, % (test concentration not listed). 0.1% of 300,000 active. M. tuberculosis hypoxia-regulated fluorescent reporter, fluorescence; in the data active = fluorescence inhibition mostly above about 23%, no sharp cut-off; inactive = mostly below about 17%
# Vc quorum ag – induces V. cholerae light production without autoinducers; AID 588436; activation, % at 18.7 µM; V. cholerae BH1578 lux reporter, luminescence, 6 h; 0.16% of 350,000 active; in the data active = activation mostly above about 9.7%, no sharp cut-off
# PriA SSB inh – blocks PriA binding to SSB C-terminal tail; inhibition, % at 33 µM; 0.6% of 430,000 active; AlphaScreen SSBct-PriA binding, biotinylated peptide; in the data active = inhibition mostly above about 37%, no sharp cut-off; inactive = mostly below about 20%
# MazEF act – increases E. coli MazEF RNase cleavage of RNA | FAM/BHQ RNA-DNA oligo cleavage fluorescence, 5 h | 0.32% of 350,000 active | activation, % at 20 µM | P0AE70; in the data active = activation above about 50%
# Target sequence (P0AE70 whole entry, looked up): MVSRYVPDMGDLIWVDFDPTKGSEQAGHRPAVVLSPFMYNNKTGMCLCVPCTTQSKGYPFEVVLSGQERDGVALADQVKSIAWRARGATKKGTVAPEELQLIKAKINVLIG
# Hits are given with their value; i = inactive; nt = no result given; + = active, no number; ! = repeats disagree.
SMILES,Mtb hypoxia rep,Vc quorum ag,PriA SSB inh,MazEF act
Cc1nc(N)nc(-c2ccccc2O)n1,i,17,i,i
COc1ccc(-c2nnc(SCc3nc4ccccc4s3)n2C(C)C)cc1,44.7,i,i,i
O=C(CN1C(=O)CCC1=O)Nc1nc(-c2ccc3ccccc3c2)cs1,i,i,i,i
COc1ccc(C(=O)NCCCN2CCN(c3ccccc3)CC2)c(OC)c1OC,nt,nt,i,nt
CC1=NOC(=O)/C1=C\c1ccc(-c2cccc(Cl)c2)o1,i,i,i,i
Cn1ccnc1SCC(=O)Nc1ccc(SC(F)F)cc1,i,i,i,i
CCOC(=O)c1c(SCC(=O)Nc2cc(Cl)ccc2OC)nc(=O)[nH]c1C,nt,nt,i,nt
O=C(CSc1ccc(-c2ccccn2)nn1)Nc1ccc(F)cc1F,nt,i,i,i
O=C(/C=C/c1cccs1)Nc1nc(-c2ccccn2)cs1,nt,nt,66,nt
CC[n+]1c(/C=C2\Sc3ccccc3N2C)ccc2cccc(C)c21,nt,i,nt,105.8
Cc1nnsc1C(=O)Nc1nc(-c2ccccn2)cs1,nt,nt,136,nt
Cc1ccc(OCc2nc(-c3ccccn3)n[nH]2)cc1,nt,i,108.7,i
O=C(Nc1ccon1)c1ccc(N2CCCCC2)c([N+](=O)[O-])c1,i,i,i,i
COCCn1c(NS(=O)(=O)c2ccc(C)cc2)c(S(=O)(=O)c2ccc(C)cc2)c2nc3ccccc3nc21,nt,nt,63.0,nt
Cc1ccccc1NC(=O)NC1CCS(=O)(=O)C1 (stereo not drawn),i,i,i,i
CCN1CCN(C(=S)NC(=O)c2cccs2)CC1,i,i,i,i
CC(=CC(=O)c1ccccc1)Nc1ccc2c(c1)OCO2,i,nt,41,nt
O=C(CSc1nccn1-c1ccc(F)cc1)Nc1ccc(Br)cc1,nt,nt,60,nt
NNc1nc(Nc2ccc([N+](=O)[O-])cc2)nc(N2CCCCCC2)n1,i,i,54.1,i
O=C(Nc1nnc(C2CC2)s1)C1COc2ccccc2O1 (stereo not drawn),i,i,i,i
OCc1ccnc(-c2ccccn2)n1,nt,nt,89,nt
CCC(=O)OCCNc1cc(Sc2nc3ccccc3s2)c2nonc2c1[N+](=O)[O-],nt,i,i,i
COc1ccccc1C=NNC(=O)CSc1cc(C)nc2ccccc12,i,nt,i,nt
O=C(C1CCC1)N1CCC(Oc2ncccc2Cl)CC1,nt,nt,i,nt
CC1CCCCC1=NNC(=S)NCCc1ccccc1 (stereo not drawn),i,nt,44,nt
SMILES,Mtb hypoxia rep,Vc quorum ag,PriA SSB inh,MazEF act
O=c1c2ccccc2nc2c3ccccc3c(NCCN3CCOCC3)nn12,i,nt,nt,nt
NC(=O)c1ccc(-n2nnnc2SCC(=O)Nc2ccccc2F)cc1,i,i,i,98
CCOC(=O)N1CCC(NC(=O)C2CCN(c3cc(Sc4cc(C)ccc4C)ncn3)CC2)CC1,nt,nt,i,nt
Cc1cc2nc3ccc(=[N+](C)C)cc-3sc2cc1N,i,i,83,i
CS(=O)(=O)c1ccc(C(=O)Nc2nc(-c3ccccn3)cs2)cc1,nt,nt,75,nt
O=C(NCc1ccc2c(c1)OCO2)C(=O)Nc1ccc2c(c1)OCCO2,nt,nt,i,nt
Cc1sc(NC(=O)CSc2n[nH]c(N)n2)c(C#N)c1C,nt,i,i,53
OCC#CCSc1nnc(-c2ccccc2Br)o1,41.0,i,i,i
C/C(Cl)=C/Cn1c(NCCO)nc2c1c(=O)n(C)c(=O)n2C,nt,nt,i,nt
Cc1c(NC(=O)COC(=O)c2cc(-c3cccc4ccccc34)nc3ccccc23)c(=O)n(-c2ccccc2)n1C,nt,i,i,62
CC(=O)N1N=C(c2ccc([N+](=O)[O-])cc2)CC1c1ccccc1Cl (stereo not drawn),i,i,45.2,i
O=C(CSc1cccc2cccnc12)Nc1cccc([N+](=O)[O-])c1,nt,nt,88.0,nt
O=C(c1ccco1)N(CCCn1ccnc1)c1nc2c(Cl)cccc2s1,nt,nt,i,nt
Brc1ccc2c(c1)C(c1ccc(N3CCOCC3)cc1)=NNC(c1cccs1)=N2,i,i,i,i
Cc1nc(NC(=O)/C=C/c2ccc(Cl)cc2Cl)sc1C(=O)N(C)C,i,i,i,79
COc1cccc(CNC(=O)CSc2nc3c(sc(=S)n3-c3ccccc3)c(=O)[nH]2)c1,nt,nt,i,nt
O=c1[nH]c(SCc2nc3c(cnn3-c3ccccc3)c(=O)[nH]2)nc2ccccc12,nt,i,i,50.0
O=[N+]([O-])c1ccccc1C=NN1CCN(c2ccccn2)CC1,i,nt,39,nt
c1ccc(-c2nnc(-c3ccccn3)nc2-c2ccccc2)cc1,nt,nt,i,nt
c1ccc(-c2nnc(-c3ccccn3)c(-c3ccccn3)n2)nc1,i,i,i,i
COc1ccc(-c2csc(NC(=O)/C=C/c3ccc([N+](=O)[O-])cc3)n2)cc1OC,nt,nt,69.0,nt
CCOC(=O)C1C(c2ccc(C)o2)NC(=O)NC1(O)C(F)(F)F (stereo not drawn),i,i,43!,i
C=C1C(=O)O[C@@]23C1CCC(C)C2CC[C@@]1(C)OC31 (stereo partly drawn),i,nt,nt,nt
COCCCn1c(NS(=O)(=O)c2ccccc2)c(S(=O)(=O)c2ccc(C)cc2)c2nc3ccccc3nc21,nt,nt,72.4,nt
COc1ccc(NC(=O)CN(C)C(=O)CSc2nc3ccccc3s2)cc1,i,20,i,i
SMILES,Mtb hypoxia rep,Vc quorum ag,PriA SSB inh,MazEF act
CN=c1scc(-c2cc(OC)ccc2OC)n1N=Cc1c(C)[nH]c2ccccc12,i,nt,45.1,nt
O=C(N/C=N/OCc1ccc(Cl)cc1Cl)NOCc1c(Cl)cccc1Cl,nt,nt,i,79.7
COc1ccc(OC)c(/C=N\NC(=O)Cc2nc3ccccc3[nH]2)c1,nt,nt,i,nt
CC(C)c1ccc2nc(NC(=O)c3ccc([N+](=O)[O-])s3)sc2c1,nt,nt,i,nt
COc1ccc(-n2ccnc(SCC(=O)NCCC(C)C)c2=O)cc1Cl,nt,nt,i,nt
Cc1cccc(NC(=O)CS(=O)(=O)c2cn(C)c3ccccc23)c1,i,i,i,i
O=C(CSc1cccc2cccnc12)N/N=C/c1cccc(O)c1,nt,i,+,i
O=C1CCSCC(C(=O)Nc2cccnc2)N1 (stereo not drawn),nt,nt,i,nt
Clc1ccccc1/C=N/NC1=Nc2cccc3cccc1c23,nt,i,nt,231
Cc1ccc(C(=O)COC(=O)c2cccc(NC(=O)c3ccc([N+](=O)[O-])cc3[N+](=O)[O-])c2)cc1,41,i,i,i
COCCN1CCCc2ccc(NS(=O)(=O)c3cccc(C)c3)cc21,nt,nt,i,nt
COc1cccc2cc(-c3csc(NN=C4CCN(C)CC4)n3)c(=O)oc12,nt,nt,i,nt
CC(C)(C)c1ccc(C(=O)N/C(=C/c2ccco2)C(=O)NCCCn2ccnc2)cc1,nt,nt,63,nt
CC(C)(C)NC(=O)C1Cc2ccccc2CN1C(=O)Nc1cccc(Cl)c1 (stereo not drawn),i,i,i,113.5
CCCn1c(SCC(=O)Nc2nc(-c3ccc(OC)cc3)cs2)nc2c1c(=O)n(C)c(=O)n2C,i,i,i,193
O=C(COC(=O)c1ccccc1Br)NCC1CCCCC1,i,i,i,i
COc1ccc(NC(=O)Cc2csc(Nc3cccc(Cl)c3)n2)c(OC)c1,nt,nt,16,nt
Cc1ccn(-c2ccc(Nc3ccc(NC(=O)c4ccccc4Br)cc3)nn2)n1,nt,nt,35,nt
O=[N+]([O-])c1cc(/C=N/N2CCCCC2)ccc1Cl,nt,i,nt,i
O=C(Nc1nc(-c2ccccn2)cs1)c1ccc(NC(=O)c2cccs2)cc1,nt,nt,97,nt
Cc1noc(C)c1CC(=O)N1CCC2(CC1)OCCS2,nt,nt,i,nt
O=[N+]([O-])c1ccccc1Nc1cccc(F)c1,i,i,49,i
